From PubChem
sEH inhibitor: soluble epoxide hydrolase inhibitors, primary screen, biochemical, human sEH | Bifunctional epoxide hydrolase 2 (Homo sapiens), P34913 | recombinant human sEH enzymatic activity assay | inhibition, % at 2 µM | hit rate 0.34% among 91,000; in the data active = inhibition above about 80%
Target sequence (P34913 whole entry, looked up): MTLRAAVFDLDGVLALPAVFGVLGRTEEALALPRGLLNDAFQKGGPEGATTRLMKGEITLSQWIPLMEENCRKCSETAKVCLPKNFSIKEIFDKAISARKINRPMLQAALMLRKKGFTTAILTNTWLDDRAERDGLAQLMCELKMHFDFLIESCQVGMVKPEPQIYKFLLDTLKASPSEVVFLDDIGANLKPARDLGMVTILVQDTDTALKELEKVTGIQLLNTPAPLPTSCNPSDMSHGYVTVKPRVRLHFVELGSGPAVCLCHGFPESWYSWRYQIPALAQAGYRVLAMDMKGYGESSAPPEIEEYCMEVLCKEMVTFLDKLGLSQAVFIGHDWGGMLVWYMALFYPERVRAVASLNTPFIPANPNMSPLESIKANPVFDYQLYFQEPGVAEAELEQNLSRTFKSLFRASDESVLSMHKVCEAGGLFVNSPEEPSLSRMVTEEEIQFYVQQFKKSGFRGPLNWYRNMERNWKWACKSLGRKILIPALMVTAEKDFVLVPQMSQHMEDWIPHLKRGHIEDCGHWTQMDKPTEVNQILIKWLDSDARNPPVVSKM
CYP2C9 inh: blockers of cytochrome P450 2C9 activity – biochemical, luminescence, ADME assay, primary screen; CYP2C9 Supersomes, luciferin-H conversion; inhibition, % at 5 µM; hit rate 20% among 96,000;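 active = blocking of liver enzyme CYP2C9 beyond about 50% at 5 µM, limit read from the data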
CYP2C9 activ: human CYP2C9 activators, primary screen, biochemical, luminescence. recombinant CYP2C9, luciferin-H conversion; active compounds read high; factor 1 = untreated enzyme, 0 = blocked. activation factor at 5 µM. hit rate 1.4% among 96,000. AID 1024, 2008;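 active = activation factor of 2 or more for CYP2C9 at a 5 µM dose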;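 also: 0 = sulfaphenazole-blocked wells and 1 = vehicle-only wells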
sEH act: soluble epoxide hydrolase activators, primary screen, biochemical, human sEH | hit rate 0.04% among 91,000 | purified human sEH enzymatic activity, activator screen | Bifunctional epoxide hydrolase 2 (Homo sapiens), P34913 | AID 717, 2007 | activation, % at 2 µM; in the data active = activation above about 37%
CYP2C19 act: human CYP2C19 activators, primary screen, biochemical, luminescence. recombinant CYP2C19, luciferin-H EGE luminescence; active compounds read high; 0 = fully inhibited enzyme, 1 = untreated enzyme. 96,000 tested, under 10 active. activation factor at 5 µM. AID 1025, 2008. Cytochrome P450 2C19 (Homo sapiens), P33261;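 active = activation factor of at least 2 at 5 µM in the primary screen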;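 also: 0 = wells with 2.5 mM tranylcypromine and 1 = vehicle-only wells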
CYP2C19 inhib: blockers of cytochrome P450 2C19 activity – biochemical, luminescence, ADME assay, primary screen; P33261; CYP2C19 Supersomes, luciferin-H EGE luminescence, 30 min; inhibition, % at 5 µM; hit rate 21% among 96,000;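 active = CYP2C19 inhibition above a set limit at 5 µM in the primary screen, cut at about 50% in these data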;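 also: plate controls were negative control wells for no effect and 2.5 mM tranylcypromine positive control for full effect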
The depositor's hits bear a star; / = no result shown. This is a sample that favours compounds with a hit; in the whole collection about 27% have one here.

SMILES	sEH inhibitor	CYP2C9 inh	CYP2C9 activ	sEH act	CYP2C19 act	CYP2C19 inhib
CC(C)(C)n1nnnc1C(c1cccs1)N1CCN(Cc2ccc3c(c2)OCO3)CC1 (centres undefined)	-2	38	0.6	5	0.5	53*
CCOC(=O)c1c(NC(=O)CSc2nnnn2C)sc(CC)c1C	/	48	0.5	/	0.2	83*
CCOC(=O)c1ccc(NC(=O)NCc2ccncc2)cc1	23	73*	0.3	-22	0.8	24
O=C(CSc1nc(C2CCCCC2)n(-c2ccccc2)n1)NCCN1C(=O)CSC1=O	2	98*	0	1	0	95*
CC(=O)N1CCN(CC(=O)Nc2c(Cl)cc(Cl)cc2Cl)CC1	/	17	0.8	/	0.9	9
CCOc1ccccc1NC(=O)CSc1nccn1-c1ccccc1	/	-145	2.4*	/	0.3	67*
CC1CN(C(=O)C(C)Sc2nc3ccccc3s2)CC(C)O1 (centres undefined)	-14	44	0.6	11	0.1	94*
O=C(CN1CCOCCOCCOCC1)Nc1ccccc1	1	-14	1.1	1	1	-1
CCOC(=O)c1c(CN2CCCCC2)n(C)c2ccc(OC)c(S(=O)(=O)c3ccccc3)c12	/	9	0.9	/	1	2
CCOC(=O)C1CCCCN1Cc1cccc(F)c1 (centres undefined)	6	29	0.7	-6	0.1	89*
COc1nnc(-c2ccc(N3CCCCC3)c(N)c2)c2ccccc12	4	/	/	-4	/	/
O=C(NCCNC(=O)C(c1ccccc1)c1ccccc1)c1ccco1	-3	51*	0.5	2	0.3	66*
O=C(Cc1cccc2ccccc12)Nc1ccc(-c2cc3ccccc3oc2=O)cc1	-6	37	0.6	8	1	-2
COc1ccc(N(CC(=O)NCc2ccco2)S(C)(=O)=O)cc1Cl	/	-20	1.2	/	0.3	66*
Nc1ncc(Br)cc1S(=O)(=O)NCCC(=O)Nc1cccc(Cl)c1	14	41	0.6	-16	0.3	66*
O=C(Nc1ccc(C(F)(F)F)cc1)C1CCCN1S(=O)(=O)c1cccc2cccnc12 (centres undefined)	-3	57*	0.4	4	0.7	29
O=C(Nc1ccc(N2CCCCC2)c(Cl)c1)c1ncn[nH]1	/	-8	1.1	/	0.9	10
CN(c1ccc(OCC(=O)Nc2ccc3[nH]c(=O)[nH]c3c2)cc1)S(=O)(=O)c1ccc(Cl)cc1	1	62*	0.4	1	0.7	27
O=C(N/N=C/c1ccc(Br)o1)/C(=C/c1ccc([N+](=O)[O-])cc1)NC(=O)c1ccccc1	-3	24	0.8	3	0.5	52*
CCOC(=O)Cc1[nH]nc2c1C(C1C=CCCC1)C(C#N)=C(N)O2 (centres undefined)	13	71*	0.3	-14	0.1	87*
COc1cc2[nH]c3c(N4CCN(c5ccc(Cl)cc5)CC4)ncnc3c2cc1OC	/	6	0.9	/	1	4
O=C(C1CC(c2cccc(Br)c2)=NO1)N1CCc2ccccc2C1 (centres undefined)	7	-46	1.5	-5	0.7	28
COc1cc(C2CC(=O)N3CN(c4ccccc4C)CSC3=C2C#N)cc(OC)c1OC (centres undefined)	/	64*	0.4	/	0.6	37
CCCc1cc(=O)n2[nH]c(NCc3ccc(Cl)cc3Cl)nc2n1	-6	45	0.5	8	0.9	6
Cc1ccc(SCc2cc(=O)[nH]c(N3CCOCC3)n2)cc1	7	-8	1.1	-6	0.9	8
SMILES	sEH inhibitor	CYP2C9 inh	CYP2C9 activ	sEH act	CYP2C19 act	CYP2C19 inhib
COC(=O)Sc1nc(N2CCOCC2)c2c(c1C#N)CC(C)(C)OC2	/	83*	0.2	/	0.4	62*
CCN1C(=O)c2cccc3c(S(=O)(=O)Nc4ccccn4)ccc1c23	/	65*	0.4	/	0.8	20
Cc1cc2c3c(c1C)C1(C(=O)N3C(C)(C)CC2C)C(C#N)=C(N)Oc2cc(O)ccc21 (centres undefined)	4	0	1	-6	1.1	-6
CS(=O)(=O)N(CC(=O)Nc1ccccc1C(=O)N1CCOCC1)c1ccccc1	-8	/	/	9	/	/
CCOC(=O)CSc1nnc(CNC(=O)c2ccc(OC)c(OC)c2)n1C	1	-19	1.2	0	1.2	-20
COc1ccc(S(=O)(=O)Nc2ccc(O)c(Sc3ncn[nH]3)c2)cc1	-9	/	/	12	/	/
COc1ccc(C2C(C#N)=C(N)Oc3cc(C)n(Cc4ccncc4)c(=O)c32)cc1 (centres undefined)	-5	72*	0.3	4	0.4	62*
CC1(C)C(C#N)=C(N)OC2=C1C(=O)CCC2	/	40	0.6	/	0.3	68*
Cc1ccccc1OCCCC(=O)Nc1ccc(Br)cc1	93*	0	1	-93	0.9	14
Cn1c(NC(=O)c2ccco2)cc(=O)n(C)c1=O	/	4	1	/	1	2
O=C(c1ccc(Cl)cc1)c1nnc(-c2ccncc2)o1	/	47	0.5	/	0.2	78*
COc1cccc(-c2nc(CSCC(=O)NCC3CCCO3)c(C)o2)c1 (centres undefined)	-20	16	0.8	20	0.9	12
CCn1nc(C(=O)Nc2ccccc2C)c(Cl)c1Cl	2	55*	0.5	-3	0.5	48
CC1(C)OC(=O)N(c2ccccc2)C12C=Cc1cc(Br)ccc1O2 (centres undefined)	-3	85*	0.2	0	0.2	83*
Cc1cc(C)c(C#N)c(N2CCOCC2)n1	-9	/	/	13	/	/
COc1ccccc1C(=O)Nc1cc2cc(Cl)ccc2oc1=O	2	-61	1.6	1	0.9	7
O=S(=O)(NCc1ccccc1)c1ccc(Cl)c(S(=O)(=O)NCc2ccccc2)c1	-9	26	0.7	8	0.7	28
C=CCSc1nnc(-c2cc3c(s2)-c2ccccc2CC3)o1	-10	-2	1	13	1	4
COc1ccc(-c2noc(CCC(=O)NCCN(C)Cc3ccccc3)n2)cc1	7	35	0.7	-9	0.6	44
COCCCn1c(-c2ccsc2)nc2c1c(=O)[nH]c(=O)n2Cc1ccccc1	-3	10	0.9	0	1	-1
Nc1nc(CN2CCN(Cc3ccccc3)CC2)nc(Nc2ccc3c(c2)OCCO3)n1	17	15	0.9	-15	0.9	9
